Test results taken from PubChem BioAssay AID1159580 (chemical genetic matrix, 2015).
Among all 5,500 compounds or so, about 2,000 (36%) were called active. Not shown: some 18% with an inconclusive outcome. Cut-off read from the data, not from the text of the source: active = normalized growth mostly below about 0.91 (no sharp cut-off); inconclusive = no clear call, values can overlap the other calls; inactive = mostly above about 0.92. The list shows a part of the results.

Experiment: chemical genetic growth profiling, strain panel (AID 1159580);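 note: tested at 20 µM; growth read once vehicle control cultures reached saturation at 30 °C; 1 = growth at the plate median or of vehicle wells; lower values mean less growth of the strain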
Settings: S. cerevisiae deletion strains, growth OD

Measured: normalized growth

O=C(O[C@@H]1Cc2c(O)cc(O)cc2O[C@@H]1c1cc(O)c(O)c(O)c1-c1c([C@H]2Oc3cc(O)cc(O)c3C[C@H]2O)cc(O)c(O)c1O)c1cc(O)c(O)c(O)c1
inactive: locus YAL021C, strain ccr4, hits give low values 0.962 | locus YAL026C, strain drs2, hits give low values 0.965 | locus YAL030W, strain snc1, hits give low values 1.01 | locus YBL061C, strain skt5, hits give low values 0.997 | locus YBR009C, strain hhf1, hits give low values 0.979 | locus YBR021W, strain FUR4, hits give low values 1.03 | locus YBR023C, strain chs3, hits give low values 0.936 | locus YBR171W, strain sec66, hits give low values 1.02 | locus YBR279W, strain paf1, hits give low values 0.978 | locus YCL011C, strain gbp2, hits give low values 0.988 | locus YCL016C, strain dcc1, hits give low values 0.988 | locus YCL061C, strain MRC1, hits give low values 0.993 | locus YCL069W, strain vba3, hits give low values 1.01 | locus YCR088W, strain abp1, hits give low values 1.03 | locus YDL005C, strain med2, hits give low values 1.03 | locus YDL040C, strain nat1, hits give low values 1 | locus YDL185W, strain tfp1, hits give low values 0.928 | locus YDR001C, strain nth1, hits give low values 1.03 | locus YDR137W, strain rgp1, hits give low values 0.984 | locus YDR195W, strain ref2 1.07 | locus YDR297W, strain sur2, hits give low values 0.981 | locus YDR334W, strain swr1, hits give low values 0.985 | locus YDR335W, strain msn5, hits give low values 0.979 | locus YDR392W, strain spt3, hits give low values 1.02 | locus YEL003W, strain gim4, hits give low values 0.968 | locus YEL037C, strain rad23, hits give low values 1 | locus YEL061C, strain CIN8 (second series), hits give low values 1.02 | locus YER016W, strain bim1, hits give low values 1.01 | locus YER110C, hits give low values 0.992 | locus YER111C, strain swi4, hits give low values 0.963 | locus YER155C, strain BEM2 (second series), hits give low values 1.03 | locus YFR010W, strain ubp6, hits give low values 0.986 | locus YGL078C, strain dbp3, hits give low values 0.983 | locus YGL167C, strain pmr1, hits give low values 1 | locus YGL173C, strain kem1, hits give low values 0.961 | locus YGL227W, strain vid30, hits give low values 1.04 | locus YGL240W, strain doc1, hits give low values 1.09 | locus YGL253W, strain hxk2, hits give low values 1.01 | locus YHR013C, strain ard1, hits give low values 0.937 | locus YHR142W, strain chs7, hits give low values 0.969 | locus YIL125W, strain kgd1, hits give low values 1.02 | locus YJL092W, strain hpr5, hits give low values 1.03 | locus YJL095W, strain BCK1 (second series), hits give low values 0.991 | locus YJL115W, strain asf1, hits give low values 1.03 | locus YJL129C, strain trk1, hits give low values 1.06 | locus YJL154C, strain vps35, hits give low values 1.02 | locus YJL164C, strain tpk1, hits give low values 0.941 | locus YJL166W, strain qcr8, hits give low values 0.984 | locus YJL168C, strain set2, hits give low values 0.934
active: locus YAL013W, strain DEP1, hits give low values 0.0787 | locus YBR229C, strain ROT2, hits give low values 0.387 | locus YBR231C, strain swc5, hits give low values 0.873 | locus YCL029C, strain bik1, hits give low values 0.643 | locus YDL035C, strain GPR1, hits give low values 0.0755 | locus YDL074C, strain BRE1, hits give low values 0.204 | locus YDL101C, strain DUN1, hits give low values 0.113 | locus YDL134C, strain PPH21, hits give low values 0.09 | locus YDL192W, strain arf1, hits give low values 0.553 | locus YDR069C, strain doa4, hits give low values 0.893 | locus YDR101C, strain arx1, hits give low values 0.772 | locus YDR159W, strain sac3, hits give low values 1.14 [resistant] | locus YDR162C, strain NBP2, hits give low values 0.0726 | locus YDR318W, strain mcm21, hits give low values 0.61 | locus YDR388W, hits give low values 0.737 | locus YDR502C, strain sam2, hits give low values 0.362 | locus YER015W, strain faa2, hits give low values 0.892 | locus YER155C, strain BEM2, hits give low values 0.523 | locus YER167W, strain BCK2, hits give low values 0.295 | locus YGL086W, strain mad1, hits give low values 0.308 | locus YGL248W, strain PDE1, hits give low values 0.146 | locus YGR078C, strain PAC10, hits give low values 0.414 | locus YGR135W, strain pre9, hits give low values 0.429 | locus YGR229C, strain SMI1, hits give low values 0.0837 | locus YGR252W, strain gcn5, hits give low values 0.516 | locus YHR027C, strain rpn1, hits give low values 0.911 | locus YHR030C, strain SLT2, hits give low values 0.219 | locus YHR079C, strain IRE1 (second series), hits give low values 0.626 | locus YHR094C, strain hxt1, hits give low values 0.888 | locus YHR129C, strain ARP1, hits give low values 0.205 | locus YHR200W, strain rpn10, hits give low values 0.569 | locus YIL066C, strain RNR3, hits give low values 0.0703 | locus YIL073C, strain SPO22, hits give low values 0.15 | locus YIR030C, strain dcg1, hits give low values 0.863 | locus YJL095W, strain BCK1, hits give low values 0.107 | locus YJL134W, strain LCB3, hits give low values 0.432
